Where “and” joins values, the source holds several entries; their conditions need not be identical. Equal entries are not always repeated. For some of these results: Entries with a potency or affinity are not part of this list. Calls of active or inactive are those of the source. Unless noted, the rule behind the calls is not given here.
What was measured:
[1] = polyglutamine-triggered caspase-3 activation inhibitors, cell-based (AID 1583); conditions: polyglutamine-induced caspase-3 activation, cell assay; stronger effect = higher value;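 tested at 10 µM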
[2] = suppressors of polyQ aggregation in yeast, 75Q-TubU reporter (AID 1593); conditions: Yeast 75Q polyglutamine aggregation reporter
[3] = rescue of polyQ-huntingtin neuronal dysfunction in worms, whole organism, C. elegans mechanosensory neurons, N-terminal huntingtin (AID 1599); conditions: touch response, stronger effect = higher value
[4] = inhibitors of mitochondrial cytochrome c release, biochemical, purified mitochondria (AID 1603); conditions: stronger effect = lower value;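 note: mouse liver mitochondria challenged with calcium chloride; signal normalized to the plate average as 100%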
[5] = inhibitors of polyQ protein aggregation (AID 1604); conditions: polyglutamine-induced protein aggregation inhibition assay; stronger effect = higher value; tested at 2.5 µM
[6] = enhancers of glutamate uptake in motor neurons, MN-1 cell line (AID 1612); conditions: MN-1 motor neuron cells, stronger effect = higher value;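 note: tested at 1 µM final; 0% = mean of DMSO vehicle wells on each plate; positive means more glutamate uptake than control and negative means less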
[7] = reducers of polyQ inclusions in PC12 cells, cell-based, NGF-treated PC12, GFPQ80 (AID 1614); conditions: PC12 NGF-treated GFP-polyQ80 inclusion reduction;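 note: lower means fewer inclusions and 0 means no inclusions at all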
[8] = suppressors of polyglutamine aggregation in yeast, 75Q-TubH (AID 1616); conditions: S. cerevisiae 75Q-TubH polyglutamine aggregation suppression; stronger effect = higher value
[9] = target: 6-phosphogluconate dehydrogenase, decarboxylating (Homo sapiens) (UniProt P52209); experiment: 6PGD enzyme inhibitors, primary screen, biochemical, human, recombinant enzyme, NADPH absorbance (AID 1159550;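 active = at least 20% inhibition of 6-phosphogluconate dehydrogenase activity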); conditions: recombinant 6PGD, NADPH absorbance 341 nm; at 10 µM; stronger effect = higher value
Chain of 6-phosphogluconate dehydrogenase, decarboxylating (Homo sapiens) (P52209 whole entry, looked up): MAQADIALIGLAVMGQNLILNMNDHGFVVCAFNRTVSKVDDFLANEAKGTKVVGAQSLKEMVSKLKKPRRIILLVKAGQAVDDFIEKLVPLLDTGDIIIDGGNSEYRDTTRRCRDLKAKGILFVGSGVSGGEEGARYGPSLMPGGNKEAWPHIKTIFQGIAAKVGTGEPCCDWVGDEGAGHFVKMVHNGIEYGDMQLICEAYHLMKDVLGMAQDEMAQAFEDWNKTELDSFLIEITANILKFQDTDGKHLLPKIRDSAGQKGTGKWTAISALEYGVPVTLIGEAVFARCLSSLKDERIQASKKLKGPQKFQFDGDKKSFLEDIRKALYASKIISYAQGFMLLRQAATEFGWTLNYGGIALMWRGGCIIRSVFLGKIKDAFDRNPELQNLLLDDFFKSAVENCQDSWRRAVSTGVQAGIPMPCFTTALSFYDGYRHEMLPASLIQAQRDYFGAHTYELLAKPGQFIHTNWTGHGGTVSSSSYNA

[10] = differential killing of epithelial or mesenchymal cells, primary screen, imaging, PC-3E GFP, TEM4-18 mCherry, co-culture (AID 1345086;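 active = compounds killing one labelled cell type while sparing the other, by normalised counts and ratio limits, not self-fluorescent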;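 for all read-outs here: cells exposed to compound for 72 h before imaging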;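 for red/green cell ratio (normalised): normalised mesenchymal count divided by normalised epithelial count so high means epithelial killing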); conditions: imaging cell counts, at 1 µM; for red/green cell ratio (normalised): actives lie on both sides
[11] = sensitizers of A549 cells to miR-34 induction, primary screen, imaging, A549 dox-inducible miR-34, nuclei and caspase counts (AID 1347080;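 active = compounds whose cell count with miR-34 switched on is under 0.7 times the count with it off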); conditions: A549 miR-34 inducible, Hoechst nuclei count, 48 h
[12] = survival rescue of mitochondrial mutant cells in low glucose, primary screen, MELAS cybrids, Rieske KO mouse fibroblasts, CellTiter-Glo (AID 1508586;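 active = mean z-score across replicates of 1.96 or higher in either the MELAS or the Rieske mutant cell line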;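 note: z relative to plate mean and SD of compound and empty wells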)
[13] = target: NAD(+) hydrolase SARM1 (Homo sapiens) (UniProt Q6SZW1); experiment: SARM1 TIR NADase inhibitors, cell lysate, NAD-Glo luminescence (AID 1508614;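 active = compound whose remaining NAD level is above about 45 nM, limit read from the data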;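 note: higher remaining NAD means stronger inhibition of SARM1 NADase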); conditions: SAM-TIR HEK293T lysate NADase, at 1 µM, stronger effect = higher value
Chain of NAD(+) hydrolase SARM1 (Homo sapiens) (Q6SZW1 whole entry, looked up, the tested form may be a part): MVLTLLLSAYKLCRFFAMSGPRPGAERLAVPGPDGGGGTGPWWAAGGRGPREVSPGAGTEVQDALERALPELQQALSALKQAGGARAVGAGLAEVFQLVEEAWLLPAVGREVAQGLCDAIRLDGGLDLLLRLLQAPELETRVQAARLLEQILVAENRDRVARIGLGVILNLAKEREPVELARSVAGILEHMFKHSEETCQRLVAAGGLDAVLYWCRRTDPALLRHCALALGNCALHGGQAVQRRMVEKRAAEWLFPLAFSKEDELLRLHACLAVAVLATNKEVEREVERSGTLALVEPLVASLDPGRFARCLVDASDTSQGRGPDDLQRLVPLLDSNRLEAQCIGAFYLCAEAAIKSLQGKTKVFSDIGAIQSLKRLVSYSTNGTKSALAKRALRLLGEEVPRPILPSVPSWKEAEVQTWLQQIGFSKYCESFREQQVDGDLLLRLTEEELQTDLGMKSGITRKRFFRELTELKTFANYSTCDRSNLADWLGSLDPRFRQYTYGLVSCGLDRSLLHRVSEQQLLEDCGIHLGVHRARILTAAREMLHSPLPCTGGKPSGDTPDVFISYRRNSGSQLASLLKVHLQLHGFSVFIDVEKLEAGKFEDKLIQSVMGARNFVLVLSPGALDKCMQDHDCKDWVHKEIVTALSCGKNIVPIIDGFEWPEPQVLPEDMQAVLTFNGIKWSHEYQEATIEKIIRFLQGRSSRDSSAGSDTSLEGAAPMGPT

[14] = target: Mitogen-activated protein kinase 7 (Homo sapiens) (UniProt Q13164); experiment: ERK5 transactivation activators in reporter cells, primary screen, cell-based, HTS (AID 1508626;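 active = luciferase signal above three times the same-plate solvent-only control wells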;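 note: luciferase driven by Gal4-ERK5 fusion binding five Gal4 sites before minimal TATA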); conditions: HeLa Gal4-ERK5 transactivation, 18 h, at 5 µM, stronger effect = higher value
Chain of Mitogen-activated protein kinase 7 (Homo sapiens) (Q13164 whole entry, looked up, the tested form may be a part): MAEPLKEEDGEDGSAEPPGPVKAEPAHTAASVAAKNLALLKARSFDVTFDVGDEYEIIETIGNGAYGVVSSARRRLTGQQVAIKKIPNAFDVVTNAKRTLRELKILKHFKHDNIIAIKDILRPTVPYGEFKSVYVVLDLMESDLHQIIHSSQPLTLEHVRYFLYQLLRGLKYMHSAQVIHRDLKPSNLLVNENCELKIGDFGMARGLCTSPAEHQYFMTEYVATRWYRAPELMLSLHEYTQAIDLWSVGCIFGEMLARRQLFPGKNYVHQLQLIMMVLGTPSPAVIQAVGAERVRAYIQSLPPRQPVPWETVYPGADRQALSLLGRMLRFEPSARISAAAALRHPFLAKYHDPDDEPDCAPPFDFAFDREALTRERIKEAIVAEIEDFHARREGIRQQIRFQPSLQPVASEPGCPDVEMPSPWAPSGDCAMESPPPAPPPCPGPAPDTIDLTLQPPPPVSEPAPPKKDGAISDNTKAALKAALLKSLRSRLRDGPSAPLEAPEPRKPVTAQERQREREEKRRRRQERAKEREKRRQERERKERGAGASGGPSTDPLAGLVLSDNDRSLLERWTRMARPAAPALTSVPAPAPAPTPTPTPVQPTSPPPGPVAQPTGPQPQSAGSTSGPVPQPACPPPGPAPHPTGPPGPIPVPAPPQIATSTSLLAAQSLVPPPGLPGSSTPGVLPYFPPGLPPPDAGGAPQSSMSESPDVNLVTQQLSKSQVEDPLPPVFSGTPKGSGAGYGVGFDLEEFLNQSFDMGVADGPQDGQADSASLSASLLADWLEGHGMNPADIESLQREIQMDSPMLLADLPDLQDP

[15] = test system: Aerobactin synthetase IucA (Klebsiella pneumoniae hvKP1); experiment: Biochemical IucA enzyme inhibition primary screen of the Spectrum library (AID 1346200); conditions: malachite green pyrophosphate, A620, at 8 µM, stronger effect = lower value;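 note: 100% = wells without compound and 0% = wells lacking enzyme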
[16] = circadian clock period modulators, cell-based, LOPAC library, luminescence reporter (AID 2774); conditions: circadian reporter cells, at 7 µM, actives lie on both sides;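 note: values are relative to mean of DMSO wells on each plate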
[17] = liver-stage malaria parasite growth inhibition, primary screen, cell-based, HepG2, luciferase luminescence, HepG2 viability (AID 624349; in the data active = parasite load remaining mostly below about 12%, no sharp cut-off; inactive = mostly above about 10%;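 note: 100% = mean of DMSO negative control wells on the same plate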); conditions: P. berghei liver stage in HepG2, luciferase luminescence, concentration not given here; parasite load remaining: stronger effect = lower value; viability: measured here: HepG2 viability without parasites
[18] = test system: Hepatitis C virus NS3 helicase; experiment: HCV NS3 helicase inhibitors, primary screen, biochemical, fluorescence polarization, LOPAC1280 library (AID 687035; in the data active = inhibition above about 37%); conditions: Purified HCV NS3 helicase, Cy5-dT15 ssDNA binding fluorescence polarization; stronger effect = higher value; concentration not given here
[19] = Cy5 fluorescence quenching or enhancement artefacts, artefact control for HCV NS3 helicase inhibitor project, biochemical, LOPAC1280 (AID 687037); conditions: Cy5-DNA-NS3h complex fluorescence interference counterscreen
[20] = test system: Aerobactin synthetase IucA (Klebsiella pneumoniae, hypervirulent); experiment: IucA enzyme inhibition, biochemical, LOPAC library, absorbance readout (AID 1346212); conditions: IucA enzyme assay, absorbance (OD) readout; stronger effect = lower value;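 tested at 8 µM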;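 note: 100% = no compound wells and 0% = no enzyme wells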
[21] = phospholipid biosynthesis inhibitors in animal cells, primary screen, cell-based, LOPAC library, screen 4 (AID 1347384); conditions: phospholipid biosynthesis inhibition screen, at 10 µM
[22] = viability rescue of complex I mutant cybrids, primary screen, cell-based, galactose medium, ATP luminescence (AID 1645843;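 active = z-score of at least 1.8 in each of two replicates, scored against plate mean and spread of sample wells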;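 note: positive z means more ATP and so rescue of galactose-driven cybrid death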); conditions: complex I mutant cybrid cells, 72 h, stronger effect = higher value
[23] = measured here: epithelial PC-3E GFP cell survival
[24] = measured here: mesenchymal TEM4-18 mCherry cell survival
[25] = measured here: relative caspase fold change +Dox/-Dox
[26] = measured here: total cells with miR-34 induction, stronger effect = lower value
[27] = measured here: total cells without miR-34 induction

## CC(=O)OC1CN2CCC1CC2 (centres undefined)
[1]
  inhibition: 0.37%
[2]
  score: 1.53
[3]
  rescue above control: -10.7
[4]
  cytochrome c release ratio: 0.82
[5]
  inhibition of aggregation: 22.1%
[6]
  glutamate uptake change: 24.5%
[7]
  inclusion score: 2
[8]
  aggregation suppression score: 1.12
[9]
  inhibition: 8.99% (inactive)
[10]
  red/green cell ratio (normalised): 0.81 (inactive)
[10]; [23]
  normalised cell number: 1.08
[10]; [24]
  normalised cell number: 0.87
[11]; stronger effect = lower value
  fold change: 0.909 (inactive)
[11]; [25]
  fold change: 0.869
[11]; [26]
  cell count: 8550
[11]; [27]
  cell count: 9400
[12]; MELAS cybrid survival, CellTiter-Glo 48 h, stronger effect = higher value
  z-score: -3.18 (inactive)
[12]; Rieske KO mouse fibroblast survival, CellTiter-Glo 72 h
  z-score: -1.86
[13]
  remaining NAD: 10 nM (inactive)

## CNC(=O)Oc1ccccc1OC(C)C
[9]
  inhibition: -1.91% (inactive)
[10]
  red/green cell ratio (normalised): 1 (inactive)
[10]; [23]
  normalised cell number: 1.06
[10]; [24]
  normalised cell number: 1.05
[11]; stronger effect = lower value
  fold change: 0.96 (inactive)
[11]; [25]
  fold change: 0.908
[11]; [26]
  cell count: 8560
[11]; [27]
  cell count: 8930
[13]
  remaining NAD: 10 nM (inactive)
[14]
  luciferase signal: 88 AU (inactive)

## CCOP(=S)(OCC)SCn1c(=O)oc2cc(Cl)ccc21
[9]
  inhibition: -13.8% (inactive)
[15]
  activity remaining: 96.1% (inactive)

## COc1nc(NC(C)C)nc(NC(C)C)n1
[9]
  inhibition: -20.6% (inactive)
[15]
  activity remaining: 117% (inactive)

## CC(C)N(C(=O)SCC(Cl)=C(Cl)Cl)C(C)C
[9]
  inhibition: 4.75% (inactive)
[15]
  activity remaining: 102% (inactive)

## NC(=NCCC[C@H](N)C(=O)O)N[N+](=O)[O-]
[1]
  inhibition: -12.4% and -12.2%
[2]
  score: 0.79 and 1.25
[3]
  rescue above control: -0.39 and 5.97
[4]
  cytochrome c release ratio: 0.94 and 0.84
[5]
  inhibition of aggregation: 34.7% and 12.9%
[6]
  glutamate uptake change: 19.3% and -1.48%
[7]
  inclusion score: 2
[8]
  aggregation suppression score: 1.04 and 1.38
[16]
  period change: 0.04 h (inactive)
[17]
  parasite load remaining: 100% (inactive)
  viability: 68.5%
[18]
  inhibition: -2% (inactive)
[19]
  fluorescence ratio (interference): 1 (inactive)
[9]
  inhibition: 3.83% (inactive)
[15]
  activity remaining: 121% (inactive)
[20]
  remaining activity: 115% (inactive)
[11]; stronger effect = lower value
  fold change: 1.02 (inactive)
[11]; [25]
  fold change: 0.79
[11]; [26]
  cell count: 10000
[11]; [27]
  cell count: 9830
[21]
  outcome: inactive
[14]
  luciferase signal: 44 AU (inactive)
[22]
  z-score: 0.525 (inactive)

## COc1cc2c(cc1OC)[C@@H]1C(=O)c3ccc(O)c(CC=C(C)C)c3O[C@@H]1CO2
[9]
  inhibition: -10.7% (inactive)
[15]
  activity remaining: 103% (inactive)

## OCC(O)Cc1ccc2c(c1)OCO2 (centres undefined)
[9]
  inhibition: 11.1% (inactive)
[15]
  activity remaining: 123% (inactive)
[14]
  luciferase signal: 16 AU (inactive)

## CC[C@@]1(O)C[C@H](O[C@H]2C[C@H](N(C)C)[C@H](O)[C@H](C)O2)c2c(cc3c(c2O)C(=O)c2c(O)cccc2C3=O)[C@H]1C(=O)OC
[1]
  inhibition: 61.1%
[2]
  score: 0.65
[3]
  rescue above control: 1.11
[4]
  cytochrome c release ratio: 3.13
[5]
  inhibition of aggregation: 90.8%
[6]
  glutamate uptake change: -25.9%
[8]
  aggregation suppression score: 0.115
[17]
  parasite load remaining: 0.915% (inactive)
  viability: 15.1%
[9]
  inhibition: -8.44% (inactive)
[15]
  activity remaining: 107% (inactive)
[14]
  luciferase signal: 5360 AU (active)

## NNCc1ccccc1
[17]
  parasite load remaining: 106% (inactive)
  viability: 91.4%
[9]
  inhibition: 9.93% (inactive)
[15]
  activity remaining: 105% (inactive)

— PubChem BioAssay
